According to the supplement of paper PMC6411743:
± gives the standard deviation of the averaged measurements. The full data set covers some 5,400 targets. This sample favours those with the largest changes.

Compound: Nc1nc2c(ncn2[C@@H]2O[C@H](COP(=O)(O)OP(=O)(O)OP(=O)(O)O)[C@@H](O)[C@H]2O)c(=O)[nH]1 [guanosine triphosphate]
Assay: NP40-soluble protein abundance relative to vehicle (solubility fold change) (ratio); higher = more soluble protein in presence of GTP
Details: concentration: 10mM
How it was run: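 Jurkat crude lysate (Dounce-homogenised) was treated with eight concentrations from 0.1 to 10 mM for 10 min at room temperature, then 3 min at 37 °C. It was solubilised with 0.8% NP40 and benzonase (60 min, 4 °C) and ultracentrifuged, and the supernatant was TMT-labelled for LC-MS/MS. Intensities were vsn-normalised, and the value is the fold change against the NP40-processed vehicle per replicate, from three independent experiments.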

Chain of UniProt O60287 (O60287 whole entry): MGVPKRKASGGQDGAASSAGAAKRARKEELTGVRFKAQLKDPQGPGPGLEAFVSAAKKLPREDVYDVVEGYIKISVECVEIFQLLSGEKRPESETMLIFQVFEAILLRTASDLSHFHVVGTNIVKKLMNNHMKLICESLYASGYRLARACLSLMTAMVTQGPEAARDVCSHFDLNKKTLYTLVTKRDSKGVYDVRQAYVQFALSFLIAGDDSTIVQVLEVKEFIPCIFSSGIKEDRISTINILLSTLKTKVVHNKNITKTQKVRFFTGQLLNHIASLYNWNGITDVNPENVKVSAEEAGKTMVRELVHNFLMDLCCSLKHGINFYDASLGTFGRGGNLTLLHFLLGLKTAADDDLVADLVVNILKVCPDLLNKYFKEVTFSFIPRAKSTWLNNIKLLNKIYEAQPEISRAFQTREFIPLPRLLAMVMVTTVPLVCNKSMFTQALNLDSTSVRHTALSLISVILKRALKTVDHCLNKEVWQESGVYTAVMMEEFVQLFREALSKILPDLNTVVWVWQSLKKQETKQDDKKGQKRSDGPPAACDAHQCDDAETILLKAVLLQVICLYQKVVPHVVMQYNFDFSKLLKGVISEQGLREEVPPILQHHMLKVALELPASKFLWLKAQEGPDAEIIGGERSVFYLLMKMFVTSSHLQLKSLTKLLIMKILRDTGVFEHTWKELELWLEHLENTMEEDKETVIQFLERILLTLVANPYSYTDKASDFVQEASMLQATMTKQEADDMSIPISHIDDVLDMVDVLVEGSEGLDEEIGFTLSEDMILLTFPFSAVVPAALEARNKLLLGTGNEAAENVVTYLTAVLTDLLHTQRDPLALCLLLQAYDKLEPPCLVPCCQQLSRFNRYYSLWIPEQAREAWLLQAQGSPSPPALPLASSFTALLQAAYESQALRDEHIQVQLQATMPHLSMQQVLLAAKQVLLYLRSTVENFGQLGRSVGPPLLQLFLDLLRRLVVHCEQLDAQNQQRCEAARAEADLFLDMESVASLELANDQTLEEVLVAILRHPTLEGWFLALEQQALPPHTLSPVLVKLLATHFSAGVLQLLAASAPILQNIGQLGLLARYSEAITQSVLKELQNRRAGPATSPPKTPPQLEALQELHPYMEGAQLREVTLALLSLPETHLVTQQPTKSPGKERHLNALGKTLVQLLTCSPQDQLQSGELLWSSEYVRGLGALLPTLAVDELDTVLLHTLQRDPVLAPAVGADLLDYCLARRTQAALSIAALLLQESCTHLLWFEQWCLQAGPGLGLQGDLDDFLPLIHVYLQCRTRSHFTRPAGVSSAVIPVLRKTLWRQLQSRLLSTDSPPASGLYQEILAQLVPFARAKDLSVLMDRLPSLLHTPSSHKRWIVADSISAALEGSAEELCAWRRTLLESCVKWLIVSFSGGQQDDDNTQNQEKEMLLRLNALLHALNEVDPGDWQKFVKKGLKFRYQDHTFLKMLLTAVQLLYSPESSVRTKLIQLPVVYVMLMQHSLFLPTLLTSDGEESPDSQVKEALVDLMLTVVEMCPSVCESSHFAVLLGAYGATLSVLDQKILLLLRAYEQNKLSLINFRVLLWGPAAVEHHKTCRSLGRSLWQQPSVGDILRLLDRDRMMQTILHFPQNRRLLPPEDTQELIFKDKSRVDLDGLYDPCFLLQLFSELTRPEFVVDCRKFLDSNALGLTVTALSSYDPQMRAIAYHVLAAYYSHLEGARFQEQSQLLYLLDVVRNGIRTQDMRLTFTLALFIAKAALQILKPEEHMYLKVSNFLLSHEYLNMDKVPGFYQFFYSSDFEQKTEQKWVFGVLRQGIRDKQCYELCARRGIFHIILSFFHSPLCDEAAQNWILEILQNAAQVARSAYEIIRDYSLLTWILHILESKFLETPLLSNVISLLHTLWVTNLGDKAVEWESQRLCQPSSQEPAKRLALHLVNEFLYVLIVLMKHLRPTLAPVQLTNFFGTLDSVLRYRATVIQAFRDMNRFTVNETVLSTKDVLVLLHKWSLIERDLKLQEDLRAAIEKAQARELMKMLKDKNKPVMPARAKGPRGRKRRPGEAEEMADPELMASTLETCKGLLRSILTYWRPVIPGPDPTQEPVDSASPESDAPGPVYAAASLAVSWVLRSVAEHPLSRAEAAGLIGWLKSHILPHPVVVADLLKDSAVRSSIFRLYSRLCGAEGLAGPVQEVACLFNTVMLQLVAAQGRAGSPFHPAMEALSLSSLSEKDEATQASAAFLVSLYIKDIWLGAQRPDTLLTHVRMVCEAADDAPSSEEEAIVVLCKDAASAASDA
Chain of UniProt O60861 (O60861 whole entry): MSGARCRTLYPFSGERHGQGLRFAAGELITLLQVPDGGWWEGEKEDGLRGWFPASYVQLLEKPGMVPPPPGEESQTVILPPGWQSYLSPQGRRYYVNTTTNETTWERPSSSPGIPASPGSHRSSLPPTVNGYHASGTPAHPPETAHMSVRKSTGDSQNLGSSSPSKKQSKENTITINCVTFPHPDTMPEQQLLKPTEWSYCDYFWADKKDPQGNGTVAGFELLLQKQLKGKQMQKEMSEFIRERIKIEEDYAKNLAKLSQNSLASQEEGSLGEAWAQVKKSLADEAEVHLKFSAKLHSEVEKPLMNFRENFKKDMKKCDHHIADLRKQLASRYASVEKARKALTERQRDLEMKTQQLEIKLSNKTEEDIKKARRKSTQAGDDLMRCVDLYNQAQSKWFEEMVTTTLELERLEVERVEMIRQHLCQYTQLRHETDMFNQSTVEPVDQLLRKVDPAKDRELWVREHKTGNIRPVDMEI
Chain of UniProt Q9Y2L5 (Q9Y2L5 whole entry, one chain of several): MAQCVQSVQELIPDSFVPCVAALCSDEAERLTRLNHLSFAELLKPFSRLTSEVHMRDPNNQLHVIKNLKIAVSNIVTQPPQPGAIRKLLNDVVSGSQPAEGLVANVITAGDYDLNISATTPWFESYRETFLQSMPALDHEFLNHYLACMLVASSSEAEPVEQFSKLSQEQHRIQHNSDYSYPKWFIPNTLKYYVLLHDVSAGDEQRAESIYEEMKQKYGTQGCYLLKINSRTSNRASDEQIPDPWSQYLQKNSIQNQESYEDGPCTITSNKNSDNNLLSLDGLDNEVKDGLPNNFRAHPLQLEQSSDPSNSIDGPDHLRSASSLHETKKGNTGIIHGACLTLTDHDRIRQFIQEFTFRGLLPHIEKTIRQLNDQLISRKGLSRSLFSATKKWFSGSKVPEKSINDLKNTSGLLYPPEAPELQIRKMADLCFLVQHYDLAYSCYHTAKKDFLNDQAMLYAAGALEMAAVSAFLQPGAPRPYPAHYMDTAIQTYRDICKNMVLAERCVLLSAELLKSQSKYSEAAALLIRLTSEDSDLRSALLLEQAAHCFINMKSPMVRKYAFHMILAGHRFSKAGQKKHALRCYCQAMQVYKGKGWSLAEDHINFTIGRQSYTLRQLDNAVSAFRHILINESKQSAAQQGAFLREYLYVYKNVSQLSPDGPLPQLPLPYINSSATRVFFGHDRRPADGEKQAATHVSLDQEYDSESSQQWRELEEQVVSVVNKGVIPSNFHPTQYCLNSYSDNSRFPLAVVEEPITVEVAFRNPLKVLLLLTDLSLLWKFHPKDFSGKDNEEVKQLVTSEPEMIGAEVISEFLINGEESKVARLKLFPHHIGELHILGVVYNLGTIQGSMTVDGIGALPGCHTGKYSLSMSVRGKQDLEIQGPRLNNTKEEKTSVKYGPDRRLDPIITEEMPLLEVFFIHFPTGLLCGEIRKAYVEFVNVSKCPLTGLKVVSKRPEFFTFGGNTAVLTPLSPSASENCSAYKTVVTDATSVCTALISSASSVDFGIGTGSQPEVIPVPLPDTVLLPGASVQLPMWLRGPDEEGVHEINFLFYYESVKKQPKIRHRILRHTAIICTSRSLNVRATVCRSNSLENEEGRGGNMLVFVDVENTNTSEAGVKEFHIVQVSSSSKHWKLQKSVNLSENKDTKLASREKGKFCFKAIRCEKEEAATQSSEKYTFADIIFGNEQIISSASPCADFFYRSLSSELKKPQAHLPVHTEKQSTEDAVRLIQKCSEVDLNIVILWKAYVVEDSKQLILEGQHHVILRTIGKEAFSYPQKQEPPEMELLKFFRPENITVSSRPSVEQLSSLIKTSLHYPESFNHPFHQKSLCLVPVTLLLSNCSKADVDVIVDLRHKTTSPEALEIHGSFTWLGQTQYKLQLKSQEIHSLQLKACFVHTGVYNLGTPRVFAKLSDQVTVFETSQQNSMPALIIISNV
Chain of UniProt O75170 (O75170 whole entry): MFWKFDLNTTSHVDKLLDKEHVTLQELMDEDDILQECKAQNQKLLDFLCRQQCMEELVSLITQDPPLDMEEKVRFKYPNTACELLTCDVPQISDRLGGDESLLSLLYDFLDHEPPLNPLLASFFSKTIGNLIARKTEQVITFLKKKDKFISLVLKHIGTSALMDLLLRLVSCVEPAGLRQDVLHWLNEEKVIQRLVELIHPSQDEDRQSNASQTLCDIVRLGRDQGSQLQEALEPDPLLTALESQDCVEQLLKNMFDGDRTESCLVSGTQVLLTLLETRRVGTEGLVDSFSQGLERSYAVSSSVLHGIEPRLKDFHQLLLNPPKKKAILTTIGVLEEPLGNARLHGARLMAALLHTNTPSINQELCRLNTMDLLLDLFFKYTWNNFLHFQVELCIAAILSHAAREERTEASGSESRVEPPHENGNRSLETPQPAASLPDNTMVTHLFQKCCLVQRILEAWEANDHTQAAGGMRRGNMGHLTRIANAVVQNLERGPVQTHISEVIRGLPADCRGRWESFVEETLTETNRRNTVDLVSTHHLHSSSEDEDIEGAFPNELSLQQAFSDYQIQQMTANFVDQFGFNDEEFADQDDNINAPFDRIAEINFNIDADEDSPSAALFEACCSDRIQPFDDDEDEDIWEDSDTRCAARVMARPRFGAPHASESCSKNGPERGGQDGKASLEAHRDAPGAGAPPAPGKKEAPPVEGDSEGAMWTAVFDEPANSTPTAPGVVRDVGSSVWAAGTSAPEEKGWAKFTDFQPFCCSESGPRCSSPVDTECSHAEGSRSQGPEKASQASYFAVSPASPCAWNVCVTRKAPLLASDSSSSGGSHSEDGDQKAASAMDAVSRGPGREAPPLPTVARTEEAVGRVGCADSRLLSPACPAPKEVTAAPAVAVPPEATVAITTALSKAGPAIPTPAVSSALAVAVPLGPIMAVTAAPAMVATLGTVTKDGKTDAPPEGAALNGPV

Target	NP40-soluble protein abundance
P15531-2|P22392-2|Q32Q12 (UniProt Q32Q12+P22392+P15531)	0.839 ± 0.025
UniProt P17096|P17096-2	2.02 ± 0.076
ARID1A (UniProt O14497)	1.13 ± 0.17
ARPC1B (UniProt O15143)	0.887 ± 0.012
CDC34 (UniProt P49427)	1.06 ± 0.084
PPT1 (UniProt P50897)	0.861 ± 0.099
AKR1A1 (UniProt P14550)	0.825 ± 0.08
PSMB4 (UniProt P28070)	0.976 ± 0.14
UniProt O95758-2|O95758-6|O95758|O95758-1|O95758-4|O95758-5|O95758-7	0.951 ± 0.038
UniProt O75170|O75170-2|O75170-3|O75170-4|O75170-5	1.05 ± 0.075
J3QQJ5|Q9Y2L5 (UniProt Q9Y2L5)	0.981 ± 0.13
TIMM23 (UniProt O14925)	0.898 ± 0.042
UniProt P30622|P30622-1	1.01 ± 0.11
UniProt P49840	0.888 ± 0.051
UniProt O00567	2.48 ± 0.13
UniProt O60861|O60861-1|O60861-4	0.888 ± 0.06
XPO1 (UniProt O14980)	0.848 ± 0.044
UniProt P04150|P04150-10|P04150-2|P04150-3|P04150-5|P04150-6|P04150-7|P04150-8|P04150-9|P04150-11|P04150-12|P04150-13	1.05 ± 0.069
UniProt O75582|A0A0A0MQV2	0.912 ± 0.044
PPIF (UniProt P30405)	0.887 ± 0.079

Target	NP40-soluble protein abundance
HMGN4 (UniProt O00479)	4.79 ± 0.19
UniProt O15111	0.887 ± 0.024
DNAJC8 (UniProt O75937)	1.3 ± 0.25
NUDT2 (UniProt P50583)	1.16 ± 0.26
UniProt P49588|P49588-2	0.848 ± 0.052
FXR1 (UniProt P51114)	2.28 ± 0.13
HIST1H1B (UniProt P16401)	1.73 ± 0.19
UniProt P48634|P48634-2|P48634-3	1.84 ± 0.28
UniProt P09651|P09651-2	1.25 ± 0.16
NUP62 (UniProt P37198)	1.19 ± 0.047
UniProt P38159|P38159-2	2.04 ± 0.32
URB1 (UniProt O60287)	2.34 ± 0.033
RPL21 (UniProt P46778)	0.971 ± 0.23
NUDT21 (UniProt O43809)	2.07 ± 0.44
UniProt O43865	0.98 ± 0.047
SFPQ (UniProt P23246)	2.04 ± 0.36
ZKSCAN1 (UniProt P17029)	0.993 ± 0.041
UniProt P09564	0.932 ± 0.14
EEF2K (UniProt O00418)	0.941 ± 0.039
